Measurements: PubChem BioAssay (NCATS)
Inconclusive results are not listed. Calls of active or inactive are those of the source. Unless noted, calls come from the whole dose curve.

What was measured:
[1] = biological target: Peroxisome proliferator-activated receptor delta (Homo sapiens) (UniProt Q03181); test: qHTS assay for small molecule antagonists of peroxisome proliferator-activated receptor delta signaling (AID 588535; active = well fitted inhibition curve with a large enough effect in the signal ratio, with a control signal flat, not every such curve was filed as active; the % refers to the signal ratio)
Peroxisome proliferator-activated receptor delta (Homo sapiens), sequence (Q03181 whole entry, looked up): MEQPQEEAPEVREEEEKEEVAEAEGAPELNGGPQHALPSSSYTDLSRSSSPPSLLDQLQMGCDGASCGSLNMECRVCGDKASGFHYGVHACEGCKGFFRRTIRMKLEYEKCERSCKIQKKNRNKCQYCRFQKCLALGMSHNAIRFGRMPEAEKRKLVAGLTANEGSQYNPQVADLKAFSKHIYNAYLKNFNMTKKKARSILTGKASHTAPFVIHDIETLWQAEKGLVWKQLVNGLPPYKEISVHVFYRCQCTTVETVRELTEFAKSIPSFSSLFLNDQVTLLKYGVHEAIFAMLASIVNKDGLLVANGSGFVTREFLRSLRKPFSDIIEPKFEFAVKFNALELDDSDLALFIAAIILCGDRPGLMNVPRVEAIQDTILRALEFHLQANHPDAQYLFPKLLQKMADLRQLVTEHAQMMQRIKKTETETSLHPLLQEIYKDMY
Summary of the method: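 Fluorescence from CCF4-loaded GeneBLAzer PPAR-delta-UAS-bla HEK293T cells (2 hrs RT loading) quantified reporter inhibition after an 18 hr, 37 C compound exposure across a titration.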

[2] = biological target: Peroxisome proliferator-activated receptor gamma (Homo sapiens) (UniProt P37231); test: qHTS assay for small molecule antagonists of peroxisome proliferator-activated receptor gamma signaling (AID 588537; active = well fitted inhibition curve with a large enough effect in the signal ratio, with a control signal flat, not every such curve was filed as active; the % refers to the signal ratio;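 note: reporter cells co-stimulated with 50 nM rosiglitazone agonist during compound treatment; % of control where 0% means no effect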)
Peroxisome proliferator-activated receptor gamma (Homo sapiens), sequence (P37231 whole entry, looked up): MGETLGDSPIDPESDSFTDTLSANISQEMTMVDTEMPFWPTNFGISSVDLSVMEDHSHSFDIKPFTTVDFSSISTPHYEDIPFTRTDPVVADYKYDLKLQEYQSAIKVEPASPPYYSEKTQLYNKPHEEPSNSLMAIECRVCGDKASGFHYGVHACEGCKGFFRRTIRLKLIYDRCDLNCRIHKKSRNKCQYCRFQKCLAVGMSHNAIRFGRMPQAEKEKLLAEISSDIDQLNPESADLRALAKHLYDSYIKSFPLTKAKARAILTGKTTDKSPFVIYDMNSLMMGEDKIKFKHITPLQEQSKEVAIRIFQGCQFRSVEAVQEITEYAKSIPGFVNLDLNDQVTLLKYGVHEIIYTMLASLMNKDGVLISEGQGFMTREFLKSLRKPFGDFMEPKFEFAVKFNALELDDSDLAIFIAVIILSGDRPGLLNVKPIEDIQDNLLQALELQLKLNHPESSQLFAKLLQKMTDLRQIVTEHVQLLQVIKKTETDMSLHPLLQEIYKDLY
Summary of the method: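 Fluorescence at 460 and 530 nm (405 nm excitation) reported beta-lactamase cleavage of CCF4 after 2 h room-temperature loading. HEK293 reporter cells in 1% charcoal/dextran-treated FBS had received compound and rosiglitazone for 16 h.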

[3] = qHTS assay for small molecule activators of the nuclear factor-kappa B (NF-kB) signaling pathway (AID 651749; active = well fitted activation curve with a large enough effect in the signal ratio; the % refers to the signal ratio; note: series mostly up to about 77 µM; % of control where 0% means no effect); conditions: NF-kB-bla ME-180 cells, beta-lactamase FRET ratio, 16 h; activation: hits give high values
Summary of the method: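 In this qHTS format, compounds acting as activators increase NF-kB-driven beta-lactamase in ME-180 cells, measured as disrupted FRET after 16 hr exposure at 37C and 5% CO2.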

[4] = biological target: Glucocorticoid receptor (Homo sapiens) (UniProt P04150); test: qHTS assay for small molecule agonists of glucocorticoid receptor signaling (AID 588532; active = well fitted curve in the direction sought with a large enough effect in the signal ratio, with a control signal flat; the % refers to the signal ratio;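 note: 100% = dexamethasone at 0.1 µM and 0% = DMSO only wells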); conditions: HeLa MMTV-bla, beta-lactamase ratio, agonist, 18 h; hits give high values; percent of dexamethasone control, DMSO zero
Glucocorticoid receptor (Homo sapiens), sequence (P04150 whole entry, looked up): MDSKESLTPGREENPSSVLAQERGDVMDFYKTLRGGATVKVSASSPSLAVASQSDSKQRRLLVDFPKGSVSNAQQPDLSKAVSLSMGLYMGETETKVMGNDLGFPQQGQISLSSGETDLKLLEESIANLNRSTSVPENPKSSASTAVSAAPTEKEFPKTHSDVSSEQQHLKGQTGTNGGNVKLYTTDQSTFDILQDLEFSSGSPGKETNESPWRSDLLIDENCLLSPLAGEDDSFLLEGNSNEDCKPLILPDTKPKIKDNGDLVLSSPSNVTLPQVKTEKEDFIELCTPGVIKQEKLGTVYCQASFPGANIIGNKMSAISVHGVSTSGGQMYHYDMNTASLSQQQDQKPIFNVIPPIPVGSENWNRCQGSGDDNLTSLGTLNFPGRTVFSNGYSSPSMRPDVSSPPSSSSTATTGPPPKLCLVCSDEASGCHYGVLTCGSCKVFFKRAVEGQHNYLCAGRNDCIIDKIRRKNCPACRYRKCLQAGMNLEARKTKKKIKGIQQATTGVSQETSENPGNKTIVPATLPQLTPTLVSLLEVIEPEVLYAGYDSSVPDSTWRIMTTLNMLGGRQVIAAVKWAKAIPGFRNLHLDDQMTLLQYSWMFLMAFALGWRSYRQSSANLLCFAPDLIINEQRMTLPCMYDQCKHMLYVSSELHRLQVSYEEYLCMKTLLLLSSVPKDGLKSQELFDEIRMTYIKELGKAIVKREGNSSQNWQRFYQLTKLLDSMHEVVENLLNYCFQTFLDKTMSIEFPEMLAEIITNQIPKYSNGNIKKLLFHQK
Summary of the method: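 HeLa GRE-bla reporter cells; 18 h compound exposure at 37 C; 2 h CCF4 loading at room temperature; fluorescence at 460 and 530 nm; EC50 by Hill equation.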

[5] = biological target: Glucocorticoid receptor (Homo sapiens) (UniProt P04150); test: qHTS assay for small molecule antagonists of glucocorticoid receptor signaling (AID 588533; active = well fitted inhibition curve with a large enough effect in the signal ratio, with a control signal flat, not every such curve was filed as active; the % refers to the signal ratio;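 note: cells stimulated with 2 nM dexamethasone as agonist; % is set by controls: 0 for no effect and ±100 for the full control effect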)
Summary of the method: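 Antagonist-mode qHTS: compound titrations added to GRE-bla HeLa cells, then dexamethasone 2 nM final; 18 h, 37 C. CCF4 FRET fluorescence normalized to dexamethasone and DMSO; IC50 from Hill fit.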

[6] = qHTS assay for small molecule agonists of the antioxidant response element (ARE) signaling pathway (AID 651741; active = well fitted activation curve with a large enough effect in the signal ratio; the % refers to the signal ratio; note: % of control where 0% means no effect)
Summary of the method: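 Stably integrated ARE-beta-lactamase reporter HepG2 cells; 16 h compound incubation, 37 C; LiveBLAzer FRET substrate 2 h at room temperature; fluorescence intensity.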

[7] = biological target: Peroxisome proliferator-activated receptor gamma (Homo sapiens) (UniProt P37231); test: qHTS assay for small molecule agonists of peroxisome proliferator-activated receptor gamma signaling (AID 588536; active = well fitted curve in the direction sought with a large enough effect in the signal ratio, with a control signal flat, not every such curve was filed as active; the % refers to the signal ratio;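 note: 0% = DMSO basal wells and 100% = rosiglitazone at 2 µM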)
Summary of the method: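 Beta-lactamase reporter read-out: CCF4 fluorescence (ex 405, em 460/530 nm) after 2 h at RT. HEK293 GeneBLAzer cells were treated for 16 h at 37 C. Hill fits gave EC50 and efficacy versus 2 uM rosiglitazone (100%) and DMSO (0%).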

[8] = biological target: Androgen receptor (Homo sapiens) (UniProt P10275); test: qHTS assay for small molecule agonists of androgen receptor signaling (AID 588515; active = well fitted curve in the direction sought with a large enough effect in the signal ratio, with a control signal flat; the % refers to the signal ratio; note: % is set by controls: 0 for no effect and ±100 for the full control effect); conditions: AR-UAS-bla HEK293, beta-lactamase ratio, agonist 16 h; activation: hits give high values
Androgen receptor (Homo sapiens), sequence (P10275 whole entry, looked up): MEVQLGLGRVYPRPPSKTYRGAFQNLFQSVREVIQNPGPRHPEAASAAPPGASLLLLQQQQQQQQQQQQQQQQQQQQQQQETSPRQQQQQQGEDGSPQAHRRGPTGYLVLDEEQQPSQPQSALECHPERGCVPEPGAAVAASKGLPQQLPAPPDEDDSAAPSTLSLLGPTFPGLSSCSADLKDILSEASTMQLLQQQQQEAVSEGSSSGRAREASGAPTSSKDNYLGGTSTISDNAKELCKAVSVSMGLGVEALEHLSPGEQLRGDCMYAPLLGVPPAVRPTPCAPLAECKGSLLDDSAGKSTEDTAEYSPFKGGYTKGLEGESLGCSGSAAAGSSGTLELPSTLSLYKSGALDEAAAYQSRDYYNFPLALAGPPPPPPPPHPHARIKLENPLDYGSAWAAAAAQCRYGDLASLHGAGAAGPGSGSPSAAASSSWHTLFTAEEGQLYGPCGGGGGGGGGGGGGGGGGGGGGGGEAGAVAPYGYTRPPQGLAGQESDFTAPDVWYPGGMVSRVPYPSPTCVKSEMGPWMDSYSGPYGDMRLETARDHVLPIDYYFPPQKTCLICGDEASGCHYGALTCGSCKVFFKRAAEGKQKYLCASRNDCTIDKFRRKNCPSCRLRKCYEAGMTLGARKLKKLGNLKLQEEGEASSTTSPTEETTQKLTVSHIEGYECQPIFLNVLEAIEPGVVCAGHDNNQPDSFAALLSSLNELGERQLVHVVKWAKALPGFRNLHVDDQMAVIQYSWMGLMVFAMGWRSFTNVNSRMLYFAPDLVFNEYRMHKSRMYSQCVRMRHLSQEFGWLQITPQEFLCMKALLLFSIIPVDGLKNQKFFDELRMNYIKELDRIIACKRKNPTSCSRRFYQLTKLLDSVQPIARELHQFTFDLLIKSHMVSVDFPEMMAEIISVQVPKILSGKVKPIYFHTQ
Summary of the method: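 Stimulation of an AR-responsive β-lactamase reporter in GripTite HEK293 cells was measured after 16 h compound exposure at 37 °C, via CCF4 fluorescence after 2 h RT. EC50 from Hill fits, normalized to R1881 at 30 nM.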

[9] = biological target: Androgen receptor (Homo sapiens) (UniProt P10275); test: qHTS assay for small molecule antagonists of androgen receptor signaling (AID 588516; active = well fitted curve in the direction sought with a large enough effect in the signal ratio, with a control signal flat, not every such curve was filed as active; the % refers to the signal ratio; note: % is set by controls: 0 for no effect and ±100 for the full control effect)
Summary of the method: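 AR-UAS-bla GripTite HEK 293 cells (2000/well) treated with compound titrations plus 10 nM R1881 for 16 h at 37C. Beta-lactamase read by CCF4 FRET (460/530 nm); IC50 from Hill fits, normalized to R1881 and DMSO control wells.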

[10] = biological target: Bile acid receptor (Homo sapiens) (UniProt Q96RI1); test: qHTS assay for small molecule antagonists of farnesoid X receptor signaling (AID 588526); note: % is set by controls: 0 for no effect and ±100 for the full control effect
Bile acid receptor (Homo sapiens), sequence (Q96RI1 whole entry, looked up): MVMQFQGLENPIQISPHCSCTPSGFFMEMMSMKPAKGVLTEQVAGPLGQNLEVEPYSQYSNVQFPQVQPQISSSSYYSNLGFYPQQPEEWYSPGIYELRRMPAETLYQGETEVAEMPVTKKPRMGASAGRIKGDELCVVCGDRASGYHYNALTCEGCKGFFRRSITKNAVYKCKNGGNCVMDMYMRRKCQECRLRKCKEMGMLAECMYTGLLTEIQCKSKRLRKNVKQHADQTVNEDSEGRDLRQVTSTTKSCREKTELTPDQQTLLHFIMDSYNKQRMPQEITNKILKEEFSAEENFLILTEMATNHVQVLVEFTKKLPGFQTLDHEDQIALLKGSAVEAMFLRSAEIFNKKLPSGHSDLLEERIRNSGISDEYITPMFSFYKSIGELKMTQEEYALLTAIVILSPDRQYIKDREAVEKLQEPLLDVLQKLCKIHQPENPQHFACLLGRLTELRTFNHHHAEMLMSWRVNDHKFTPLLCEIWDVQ
Summary of the method: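 Antagonist mode: titrated compounds tested against chenodeoxycholic acid stimulation (normalized to 50 uM CDCA and DMSO) in GeneBLAzer HEK293T cells for 16 h. Beta-lactamase read by CCF4 fluorescence; IC50 from Hill fits.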

O=[N+]([O-])C(CO)(CO)CO
inactive: Potency [1] | Potency [2] | activation [3] 0.34%

CC/C=C\CCOC(=O)c1ccccc1O
inactive: activation [4] -3.47% | Potency [5] | Potency [6] | activation [3] -0.397%

C=CC(=O)NC(C)(C)CS(=O)(=O)O
inactive: outcome [7] | Potency [2] | Potency [6]

OC1CCCCCCCCCCC1
inactive: activation [4] -19.4% | Potency [5] | Potency [1] | outcome [7] | Potency [2] | Potency [6] | activation [3] 0.918%

CC(C)(C)c1n[nH]c(=O)n(N)c1=O
inactive: activation [8] 8.74% | outcome [9] | Potency [10] | activation [4] 14.6% | Potency [5] | Potency [1] | Potency [6] | activation [3] 0.103%

NNS(=O)(=O)c1ccc(Oc2ccc(S(=O)(=O)NN)cc2)cc1
inactive: Potency [10] | Potency [1] | outcome [7] | activation [3] -1.01%

Brc1ccc(Br)c(Br)c1
inactive: outcome [7] | Potency [2] | Potency [6] | activation [3] -0.374%

CC(=O)OC(C)(C)C1CC=C(C)CC1 (configuration not stated)
inactive: Potency [1] | outcome [7] | Potency [2] | Potency [6]

CC(=O)OC1CCC(C(C)(C)C)CC1 (configuration not stated)
inactive: activation [8] 3% | outcome [9] | activation [4] -9.53% | Potency [5] | Potency [1] | Potency [6]

c1ccc(OCCOc2ccccc2)cc1
inactive: activation [4] -7.01% | Potency [5] | Potency [1] | Potency [2] | Potency [6] | activation [3] -1.28%

CCC(C)(C)C1CCC(O)CC1 (configuration not stated)
inactive: outcome [7] | Potency [2] | Potency [6]

CC1(C)C(C=C(Cl)Cl)[C@H]1C(=O)OCc1cccc(Oc2ccccc2)c1 (some centres not stated)
inactive: activation [8] -0.893% | outcome [9] | Potency [1]

CCOC(=O)CC(O)(CC(=O)OCC)C(=O)OCC
inactive: activation [4] -0.518% | Potency [5] | outcome [7] | Potency [6] | activation [3] -1.34%

O=C(O)C(c1ccc(Cl)cc1)c1ccc(Cl)cc1
inactive: Potency [10] | Potency [1] | activation [3] 0.121%

C[Si]1(C)N[Si](C)(C)N[Si](C)(C)N1
inactive: outcome [7] | Potency [2] | Potency [6] | activation [3] -2.89%
